# Inconclusive results are not listed. A call without a number means that no potency is given here. The source made the active and inactive calls. Calls follow the shape of the dose curve; as a rule, active = well fitted cell-killing curve with a large enough effect in the repeat runs; inconclusive = weak or mixed curves, or effect the other way; inactive = flat fitted curve, though single readings scatter.
# Assay: qHTS assay to identify small molecule agonists of the TGF-beta/Smad signaling pathway - cell viability counter screen (AID 1346829); also: nearly all actives have a fitted effect of over 45% in size; as to activity change, negative = cytotoxicity: top concentration of the series differs between compounds
# Details: SBE-bla HEK293T viability, CellTiter-Glo luminescence, 5 h; series mostly up to 76.8 µM
# Text: National Center for Advancing Translational Sciences [NCATS]
# NIH Chemical Genomics Center [NCGC]
# U.S. Environmental Protection Agency [EPA]
# National Institutes of Environmental Health Sciences [NIEHS]
# National Toxicology Program [NTP]
# U.S. Food and Drug Administration [FDA]
# Transforming growth factor beta (TGF-beta) superfamily consists of a large number of structurally related dimeric proteins that act as hormones or local mediators in regulating a wide range of biological functions. This superfamily includes TGF-betas themselves, the bone morphogenetic proteins (BMPs) and the activins. These ligands induce oligomerization of serine/threonine receptor kinases and phosphorylate the cytoplasmic signaling molecules of Smad protein family. CellSensor SBE-bla HEK 293T cell line (Life Technologies, Carlsbad, CA), responsive to TGF-beta was used to screen Tox21 10K compound library for identification of agonists/antagonists of the Smad signaling pathway. This cell line contains a beta-lactamase reporter gene under control of the Smad binding element (SBE) stably integrated into HEK 293T cells. Also cytotoxicity of the compounds was tested in parallel by measuring the cell viability using CellTiter-Glo assay system in the same wells.
# Tox21 Assay Protocol Summary:
# SBE-bla HEK 293T cells were dispensed at 4,000/well in 6 uL of assay medium into black wall/clear-bottom 1536-well plates using a Multidrop Combi (ThermoFisher Scientific, Waltham, MA) dispenser. After the assay plates were incubated at 37 C and 5% CO2 for an overnight, 23 nL of compounds dissolved in DMSO, positive controls or DMSO only was transferred to the assay plate by a Pintool station (Kalypsys, San Diego, CA). The assay plates were incubated at 37 C and 5% CO2 for 5 hr. One uL of LiveBLAzer B/G FRET substrate (Life Technologies) was added using a Flying Reagent Dispenser (FRD, Aurora Discovery, San Diego, CA) and the plates were incubated at room temperature for 2 hr. Fluorescence intensity (405 nm excitation, 460 nm and 530 nm emissions) was measured using an Envision plate reader (PerkinElmer, Shelton, CT). For cytotoxicity read, 4 uL of CellTiter-Glo reagent (Promega Corporation, Madison, WI) was added to each well of the assay plates using FRD. After 30min incubation at room temperature, the luminescence intensity was measured using ViewLux plate reader (PerkinElmer).
# Potency is read from the fitted curve at half-maximal effect.
SMILES,Potency,"activity change, negative = cytotoxicity"
CCn1c2ccccc2c2ccccc21,inactive,
Cc1ccc(N=Nc2c(O)ccc3ccccc23)c(C)c1,inactive,
CCNc1nc(NC(C)(C)C)nc(OC)n1,inactive,
c1ccc(-c2ccccc2-c2ccccc2)cc1,inactive,
O=c1[nH]cccc1O,inactive,
Cn1c(=O)[nH]c2ncn(C)c2c1=O,inactive,
CCc1cccc(C)c1N(C(=O)C(=O)O)C(C)COC (stereo not given),inactive,
O=C(N[C@H](CO)[C@H](O)c1ccc([N+](=O)[O-])cc1)C(Cl)Cl,inactive,
Oc1cccc2c(O)cccc12,inactive,
CCOC=C(C(=O)OCC)C(=O)OCC,inactive,
O=C(CCCCCCCCc1cccnc1)N1CCC(C=C(c2ccccc2)c2ccccc2)CC1,54.9 µM (active),
C/C(=N\[Si](C)(C)C)O[Si](C)(C)C,inactive,
O=C(c1ccccc1)c1ccc(Cl)cc1,inactive,
O=C1CCC/C=C\CCCCCCCCCC1,inactive,
C=Cc1ccc(O)c(OC)c1,inactive,
CCCCCCCC/C=C\CCCCCCCC(=O)N(CCO)CCO,inactive,
CC1(C)[C@H](C(=O)OCc2cccc(Oc3ccccc3)c2)[C@@H]1C=C(Cl)Cl,inactive,
Clc1cccc(Cl)n1,inactive,
CCC1(C)C(=O)N(Cl)C(=O)N1Cl (stereo not given),inactive,
C/C=C/C(=O)OCC(C)C,inactive,

SMILES,Potency,"activity change, negative = cytotoxicity"
Cc1ccc2nc(-c3ccc(N)cc3)sc2c1S(=O)(=O)O,inactive,
[Cl][Dy]([Cl])[Cl],inactive,
CCN(CC)c1ccc(N=Nc2ccccc2)cc1,inactive,
CCCCCN=C(N)N/N=C/c1c[nH]c2ccc(OC)cc12,23.9 µM (active),
CC(C=O)c1ccccc1 (stereo not given),inactive,
CC(c1cc(C(C)(C)C)cc(C(C)(C)C)c1O)c1cc(C(C)(C)C)cc(C(C)(C)C)c1O,inactive,
CCN(CCC#N)c1ccc(N=Nc2ccc([N+](=O)[O-])cc2)cc1,inactive,
Cc1cc(C)c(O)c(C(C)(C)C)c1,inactive,
c1ccc(-c2ccc(C(c3ccccc3)n3ccnc3)cc2)cc1 (stereo not given),inactive,
CC(C)c1ccc2sc3ccccc3c(=O)c2c1,inactive,
O=C(O)CN(CCCN(CC(=O)O)CC(=O)O)CC(=O)O,,-5.77% [at 15.8 µM] (inactive)
Cc1ccc(C2OC[C@@H]3OC(c4ccc(C)cc4)O[C@H]([C@H](O)CO)[C@@H]3O2)cc1 (stereo not given in full),inactive,
CCCCCCCCc1ccc(Nc2ccc(CCCCCCCC)cc2)cc1,inactive,
[Cl][Eu]([Cl])[Cl],inactive,
CSc1nnc(C(C)(C)C)c(=O)[nH]1,inactive,
COc1cc(OC)nc(NC(=O)NS(=O)(=O)Nc2ccccc2C(=O)N(C)C)n1,inactive,
CCN(CC)c1ccc(C=O)cc1,inactive,
NC(=O)C1CO1 (stereo not given),inactive,
O=S(=O)(c1ccc(OCc2ccccc2)cc1)c1ccccc1O,inactive,
O=[N+]([O-])c1ccc(CO)cc1,inactive,

# — PubChem BioAssay (Tox21)
